In the library only some 12% were active in any assay of this set; here they are far more common.
SARS PLP yeast = inhibitors of SARS-CoV papain-like protease in yeast; S. cerevisiae expressing SARS-CoV PLpro, growth rescue; Potency, µM (series often up to 32.9 µM), actives largely listed as activators; 330,000 compounds, 0.19% hits; AID 485353; calls by dose curve; note: nearly all actives have a fitted effect of over 55% in size
Pf growth 96h = P. falciparum growth inhibition at 96 hour, primary screen for plastid delayed-death inhibitors. P. falciparum luciferase reporter growth, 96 h. Potency, µM (doses to about 28.7 µM), most hits filed as inhibitors. 320,000 compounds, 6.9% hits. AID 504834
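Two parasite generations (96 h, 37 C, 5% CO2) of compound exposure in infected erythrocytes (0.05% parasitemia, 2% hematocrit). Luciferase-reporter P. falciparum; decreased luminescence indicates inhibited growth, aimed at apicoplast-acting delayed death.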
Sm TGR block = inhibitors of Schistosoma mansoni thioredoxin glutathione reductase | Q962Y6 | AID 485364 | Potency, µM (top dose mostly 114 µM), actives largely listed as inhibitors | 360,000 compounds, 3% hits | purified TGR, DTNB reduction, TNB absorbance 405 nm; note: nearly all actives have a fitted effect of over 60% in size
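Kinetic colorimetric format: TGR-catalysed, NADPH-driven DTNB reduction monitored via TNB absorbance. Enzyme dispensed at 20 nM; compound exposure 15 min at room temperature before reaction start.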
Pf growth 48h = inhibits P. falciparum growth in the first generation, 48 h; P. falciparum luciferase growth in erythrocytes, 48 h; Potency, µM (titrated, usually from 28.7 µM), actives largely listed as inhibitors; 310,000 compounds, 5.9% hits; AID 504832
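Growth was read as firefly luciferase luminescence after a 48 h, 37 C, 5% CO2 exposure of compounds to reporter-bearing P. falciparum cultures (0.1% parasitemia, 2% hematocrit final) in Albumax-supplemented RPMI 1640.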
Large screens that a line does not name were inactive. Unless noted, calls come from the whole dose curve; as a rule, active = well fitted curve in the direction sought with a large enough effect; inconclusive = small, poorly fitted or top-dose-only effect, or another doubt; inactive = no such curve, though single readings can be large; an effect the other way counts as inactive or inconclusive.

Cc1ccc(CN2CCN(Cc3cnn(-c4ccc(Cl)cc4)c3)CC2CCO)o1 (stereo not drawn)	Pf growth 96h inconclusive
CCN1CCN(c2ccc(S(=O)(=O)N3CCCCC3)cc2NC(=O)COc2cc(C)ccc2Cl)CC1	Pf growth 96h 1.9µM, Pf growth 48h 12µM
CC[n+]1ccc(/C=C/c2ccc(N(C)C)cc2)c2ccccc21	Pf growth 48h 0.59µM
Cc1c(/C=N/NC(N)=O)c2ccccn2c1C(=O)c1ccncc1	none
CCOC(=O)C1CCN(c2nc3c(C)cccn3c(=O)c2/C=C(\C#N)S(=O)(=O)c2ccccc2)CC1	Pf growth 96h inconclusive, Pf growth 48h 9.28µM
Cc1ccc(-n2ncc3c(N4CCCC4)ncnc32)c(C)c1	Pf growth 96h inconclusive
O=c1[nH]c2ccccc2nc1CCc1ccccc1	none
Cc1cc(NCCCn2ccnc2)n2nc(C)c(-c3ccccc3)c2n1	Pf growth 96h 12µM (no result: Pf growth 48h)
Cc1ccc(Nc2c(-c3ccccn3)nc3cc(C)ccn23)cc1	Pf growth 96h 9.3µM, Pf growth 48h inconclusive
O=C1C(=O)c2ccccc2C(O)=C1c1cccc([N+](=O)[O-])c1	Pf growth 96h 7.4µM, Pf growth 48h inconclusive
FC(F)(F)c1cnc(Sc2nnc(-c3cccs3)n2CC2CCCO2)c(Cl)c1 (stereo not drawn)	SARS PLP yeast inconclusive, Pf growth 48h 7.38µM (no result: Pf growth 96h)
Cc1ccc(-c2csc(NC(=O)C3CCN(S(=O)(=O)c4cccs4)CC3)n2)cc1	Pf growth 96h 12µM, Pf growth 48h inconclusive
Cc1cc(OC(C)C(=O)NCC2CCCO2)cc(C)c1Cl (stereo not drawn)	Pf growth 96h 5.22µM
CCCOc1ccc(C2C3=C(CCCC3=O)N(CC(=O)O)C3=C2C(=O)CCC3)cc1OCC	none
Cc1ccc(-n2nc(C)c3c2OC(N)=C(C#N)C3c2ccncc2)cc1 (stereo not drawn)	Pf growth 96h 0.52µM
CCN(CC)C(=O)CSc1nnc2ccc3ccccc3n12	none (no result: SARS PLP yeast, Pf growth 96h, Pf growth 48h)
COc1ccc(N(CC(=O)Nc2ccc(C)c(F)c2)S(=O)(=O)c2c(C)noc2C)cc1	Pf growth 96h inconclusive, Pf growth 48h 13µM
Cn1c(SCCCC(=O)c2ccc(Br)cc2)nnc1-c1ccncc1	Pf growth 96h 8.28µM (no result: Pf growth 48h)
C#CCOCCOCCOCCNc1nc(N2CCN(C(=O)[C@H]([C@@H](C)CC)n3cc(CCCCN)nn3)CC2)nc(N2CCN(C(=O)[C@H](C)n3cc(CCC(=O)O)nn3)CC2)n1	Pf growth 96h inconclusive
CC(C)Sc1nc2sc3c(c2c(=O)n1-c1ccccc1)CCCC3	none (no result: SARS PLP yeast, Pf growth 96h, Pf growth 48h)
COC(=O)c1ccc(COC(=O)CNC(=O)c2ccco2)cc1	none (no result: Pf growth 96h)
O=C(OCCOCCN=C1NS(=O)(=O)c2ccccc21)c1ccc(F)cc1	none
CCCCC1=CC2=CC(=O)C(C)(OC(=O)c3cnc4ccccc4n3)C(=O)C2=CO1 (stereo not drawn)	Sm TGR block 35.5µM
N#C/C(=C\c1ccc(O)c(O)c1)S(=O)(=O)c1ccccc1	Sm TGR block 45µM
c1nc(NCCN2CCOCC2)c2sc3nc(N4CCOCC4)c4c(c3c2n1)CCC4	Sm TGR block 45µM, Pf growth 48h 7.4µM (no result: Pf growth 96h)
N=c1c2c(ncn1Cc1ccco1)Oc1ccc3ccccc3c1C2c1ccccc1 (stereo not drawn)	Pf growth 96h inconclusive, Pf growth 48h 10µM
O=C1CC2(CCCCC2)Oc2ccc(O)cc21	Pf growth 96h 4.1µM
Cc1c2cnn(-c3ccccc3)c(=O)c2c(C)n1CCCC(=O)N1CCN(c2ncccn2)CC1	Pf growth 96h inconclusive, Sm TGR block inconclusive, Pf growth 48h inconclusive
COc1ccc(-c2c3c(=O)n(C)c(=O)n(C)c3cn2Cc2ccccn2)cc1	Sm TGR block 28µM
O=C(O)c1ccc(-n2c(-c3ccccc3)n[nH]c2=S)cc1	none
COc1ccc(-c2nc(CS(=O)CC(=O)NCCCN3CCCC(C)C3)c(C)o2)cc1OC (stereo not drawn)	Pf growth 96h inconclusive
CC(=O)Nc1ccc2c(c1)N(C(C)=O)c1ccccc1CC2	Pf growth 96h inconclusive, Pf growth 48h inconclusive
CCCC1O[C@@H]2C[C@H]3[C@@H]4CCC5=CC(=O)C=C[C@]5(C)[C@H]4[C@@H](O)C[C@]3(C)[C@]2(C(=O)CO)O1 (stereo partly drawn)	Pf growth 96h 2.3µM, Pf growth 48h 4.1µM
O=C1c2ccc([N+](=O)[O-])cc2C(=O)N1c1ccc(Cl)cn1	none
O=C(NCc1ccccc1)C12CN(Cc3ccccc3)CC1C(c1ccc([N+](=O)[O-])cc1)=NO2 (stereo not drawn)	Pf growth 96h inconclusive, Pf growth 48h 11.7µM

High-throughput results: PubChem, National Center for Advancing Translational Sciences (NCATS)
